Reference: PubChem BioAssay AID463195 (Sanford-Burnham Center for Chemical Genomics, 2010)
The campaign covered roughly 330,000 compounds. About 4,600 (1.4%) were called active. This excerpt belongs to a sample that is enriched for actives. Values without a mark were called inactive.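 The calls were made as follows: active = inhibition of 40% or more at the single tested concentration; inactive = the rest.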

Test: wild-type TIM10 yeast growth inhibition – luminescence, uHTS, counter-screen for tim10-1 yeast inhibitor project, primary screen (AID 463195);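 also: wild-type TIM10 isogenic control strain grown at permissive 25 °C; 0% = DMSO yeast wells and 100% = minimal medium wells without yeast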
Conditions: S. cerevisiae TIM10 strain growth, BacTiter-Glo luminescence, 24 h; at 10 µM; hits give high values

In the case of `Cc1ccc(-c2nc3ccccc3c(=O)n2-c2ccc(Br)cn2)cc1`, the inhibition is reported as 43.5% (active).
With `C/C(=N/O)c1ccc2ccc3ccccc3c2c1` the inhibition was 40.7% (active).
In the case of `O=C1NC(=O)N(c2ccccc2)C(=O)/C1=C/c1ccc([N+](=O)[O-])s1`, the inhibition is reported as 85.5% (active).
In the case of `COc1cccc(N2C(=O)NC(=O)/C(=C\c3ccc([N+](=O)[O-])s3)C2=O)c1`, the inhibition is reported as 78.4% (active).
For `Cc1cc2ccccn2c1C(C[N+](=O)[O-])c1c(F)cccc1Cl` (stereo not given), the inhibition was 52.7% (active).

First: O=c1c2ccccc2nc(-c2ccco2)n1-c1ccc(Br)cn1
Second: O=c1c2ccccc2nc(-c2ccccc2)n1-c1ccccn1
The inhibition of the first is lower: 5.95% for the first, 9.32% for the second.

First: C=CC12CN(C)[C@@H]3C4CO[C@H](C[C@H]41)[C@]1(C(=O)Nc4ccccc41)[C@@H]32 (stereo not given in full)
Second: CC[C@H]1CC2CN3CCc4c([nH]c5ccccc45)C(C(=O)OC)(C2)C13 (stereo not given in full)
The inhibition of the first is lower: -2.08% for the first, -1.49% for the second.

First: O=c1c2ccccc2nc(-c2ccc(Cl)cc2Cl)n1-c1ccncc1
Second: CC(C(=O)Nc1ccc(Cl)cc1Cl)N1CC=C(c2ccccc2)CC1 (stereo not given)
The inhibition of the first is higher: 18.8% for the first, 15.3% for the second.

First: CCN(CC)CCOC(=O)c1cc2cc(COC)ccc2o1
Second: CC(=O)Cc1ccc(OC(C)C)cc1
The inhibition of the first is higher: -10.2% for the first, -13.5% for the second.

Going from `CC(C)CN1CCN(Cc2ccccc2C(F)(F)F)CC1CCO` (stereo not given) to `CCc1cccc2c(C#N)cn(CC(=O)N3CCOCC3)c12`, the inhibition rises from -6.36% to 9.92%.

Going from `C/C(CCc1c[nH]c2ccccc12)=N\O` to `O=[N+]([O-])c1cnc2ccc3ccccc3c2c1`, the inhibition falls from 6.37% to -22.9%.

First: COc1ccc(N2C(=O)/C(=C/c3ccco3)C(=O)NC2=S)cc1
Second: Cc1c(C(=O)O)cccc1-n1c(C)cc(/C=C2\C(=O)NC(=O)N(c3ccc4c(c3)OCO4)C2=O)c1C
The inhibition of the first is higher: -0.32% for the first, -7.16% for the second.

Going from `Cn1c(C(=O)N2CCC(C(=O)N3CCC4(CC3)OCCO4)CC2)cc2sccc21` to `COC(=O)C1=C(c2ccccc2)C[C@@H]2CC[C@H]1N2C(=O)N1CCCCC1`, the inhibition rises from 1.3% to 28.7%.

Going from `COc1ccc(CCn2c(O)c(C=NC3CC3)c(=O)[nH]c2=O)cc1OC` to `CCCCCn1c(=O)c(C(=O)Nc2c(C)n(C)n(-c3ccccc3)c2=O)c(O)c2ccccc21`, the inhibition rises from 0.042% to 24.7%.

First: CCN1c2nc3c(C)cccn3c(=O)c2CC2(C(=O)N(C)C(=O)N(C)C2=O)C1C (stereo not given)
Second: Cc1cccc(NC(=O)N2CC3CC(C2)c2cccc(=O)n2C3)c1 (stereo not given)
The inhibition of the first is higher: 5.19% for the first, -9.99% for the second.
